Data on 40 compounds can be found in PubChem BioAssay (Tox21).

The source made the active and inactive calls. Where a call stands in place of a potency, no number is given. Calls follow the shape of the dose curve; as a rule, active = well fitted curve in the direction sought with a large enough effect in the repeat runs; inconclusive = weak or mixed curves; inactive = flat fitted curve, though single readings scatter.
Potency is read from the fitted curve at half-maximal effect; tags tell the direction and shape of the fitted curve or compound fluorescence and quenching.

The experiment in a line: qHTS assay to test for compound auto fluorescence at 460 nm (blue) in HepG2 cells (AID 720687). The conditions noted are these: autofluorescence 405/460 nm, 1 h; series mostly up to 91.3 µM. The text has this: U.S. Tox21 Program National Center for Advancing Translational Sciences [NCATS] NIH Chemical Genomics Center [NCGC] U.S. Environmental Protection Agency [EPA] National Institutes of Environmental Health Sciences [NIEHS] National Toxicology Program [NTP] U.S. Food and Drug Administration [FDA] Tox21 Assay Overview: Compound auto fluorescence often interferes with screening of the compound library against various biological targets and signaling pathways. Some of these compounds may have fluorophoric properties. Such properties may interfere with the assay outputs resulting in false positives and/or negatives. To decrease such complications and ensure the compound activities are relevant in terms of biological response, the Tox21 10K compound library was screened for auto fluorescence. From the fluorophores used as reporter signals in our screening assays, the auto fluorescence equivalencies of compounds against three fluorophores have been evaluated: Triamterene, Fluorescein and Rose Bengal sodium for blue, green and red fluorescence, respectively. The fluorescence intensities were measured using Excitation/Emission wavelengths at 405/460nm, 485/535nm and 540/590nm for blue, green and red labels, respectively. This assay includes the blue fluorescence data.
Tox21 Assay Protocol Summary: 2,000 HepG2 cells in 5 uL of culture medium (MEM containing 10% FBS) per well were dispensed into black wall/clear bottom 1536-well plates using a Multidrop Combi Dispenser (ThermoFisher Scientific, Waltham, MA). The assay plates were incubated overnight at 37 C to allow cell attachment to the well bottom, followed by the transfer of 23 nL compound or DMSO vehicle by a pintool work station (Kalypsys , San Diego, CA). After the assay plates were incubated for 1 hr at 37 C and 5% CO2, fluorescence intensities in the assay plates were measured by an Envision (PerkinElmer, Shelton, CT) plate reader using three labels for measuring blue, green and red fluorescence at […] 460, 535 and 590 nm respectively.
In the case of `C=CC(C)(O)CCC=C(C)C` (stereo not given), the Potency entry was “inactive”.
For `C=CCCCCCCCCCC` the value was “inactive”.
For `CCC(Cc1c(I)cc(I)c(N)c1I)C(=O)O` (stereo not given) the value was “inactive”; for `Nc1cc(Cl)c(N)c(Cl)c1`, “inactive”.
Regarding `Cc1ccc(/C(=C\CN2CCCC2)c2ccccn2)cc1`, the Potency result was “inactive”.
For `COCCOCCOCCO` the value was “inactive”; for `C=CCOC(=O)C(=C)C`, “inactive”.
For `CC(=O)O[C@]1(C(C)=O)CC[C@H]2[C@@H]3C=C(Cl)C4=CC(=O)CC[C@]4(C)[C@H]3CC[C@@]21C` the value was “inactive”.
For `CCCN1C=CN(C)C1` the value was “inactive”; for `O=[Se](O)O`, “inactive”; for `O=C(O)c1cc(=O)[nH]c(=O)[nH]1`, “inactive”.
Turning to `CN(Cc1cnc2nc(N)nc(N)c2n1)c1ccc(C(=O)N[C@@H](CCC(=O)O)C(=O)O)cc1`, the Potency was 35.5 µM [fluorescent] (active).
For `CC(C)(C)c1cccc(C(C)(C)C)c1O` the value was “inactive”; for `CCCCCCOCCOCCO`, “inactive”; for `NC[C@H](O)c1ccc(O)c(O)c1`, “inactive”.
For `COC(=O)CC(=O)OC` the value was “inactive”.
For `OC[C@@H](O)[C@@H](O[C@@H]1O[C@H](CO)[C@H](O)[C@H](O)[C@H]1O)[C@H](O)[C@@H](O)CO` the value was “inactive”.
Consider `O=C(O)CCCC(=O)O`, for which the Potency result was “inactive”.
For `Cc1ccc(S(=O)(=O)NCl)cc1` the value was “inactive”; for `FC(F)(F)C(Cl)Br` (stereo not given), “inactive”; for `Cc1ccc(C)c(O)c1`, “inactive”.
In the case of `CCCCCC1C(=O)CCC1CC(=O)OC` (stereo not given), the Potency result is “inactive”.
For `Nc1ccc2c(c1)C(=O)c1ccccc1C2=O` the value was “inactive”; for `C[C@]12CC[C@@H]3c4ccc(O)cc4CC[C@H]3[C@@H]1CC[C@@H]2O`, “inactive”.
Take `O=Cc1ccccc1C=O`: the Potency result was “inactive”.
For `C1CN(SSN2CCOCC2)CCO1` the value was “inactive”; for `CC1(C)NC(=O)N(c2ccc([N+](=O)[O-])c(C(F)(F)F)c2)C1=O`, “inactive”.
On to `Cc1ccc(C(C)(C)C)cc1`, for which the Potency result was “inactive”.
For `CCCCCCCCCCCCCO` the value was “inactive”; for `c1ccc2ncccc2c1`, “inactive”.
For `C=CC(=O)OCCCC` the value was “inactive”.
For `CC/C=C\C/C=C\C/C=C\CCCCCCCC(=O)O` the value was “inactive”.
For `CC[C@]12CCCN3CCc4c(n(c5ccccc45)[C@@](O)(C(=O)OC)C1)[C@@H]32`, the Potency result is “inactive”.
For `CCCCCCC(C)O` (stereo not given) the value was “inactive”.
For `COc1ccc2nc(N)sc2c1` the value was “inactive”; for `CN(C)CCCN1c2ccccc2Sc2ccc(Cl)cc21`, “inactive”.
Regarding `CCOC(=O)C(C)Oc1ccc(Oc2cnc3cc(Cl)ccc3n2)cc1` (stereo not given), the Potency result is “inactive”.
For `C1COCCN1` the value was “inactive”.
As for `ClC/C=C/CCl`, the Potency entry was “inactive”.
In the case of `CC(C)[N+](C)(CCOC(=O)C1c2ccccc2Oc2ccccc21)C(C)C`, the Potency entry was “inactive”.
